Assay outcomes (PubChem BioAssay)
The list is not random: actives were taken first. Their share in the collection is about 2.9%.
B2AR ag: agonists of human beta-2 adrenergic receptor inducing internalization | Am2.2-beta2AR cells, FAP receptor internalization, flow cytometry | response, % (concentration not given with the values) | actives 0.43% (n = 340,000);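 active means response above a set limit, near 3 SD of response in nonfluorescent compounds, cut at about 42% in these data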
Target sequence (P07550 whole entry, looked up): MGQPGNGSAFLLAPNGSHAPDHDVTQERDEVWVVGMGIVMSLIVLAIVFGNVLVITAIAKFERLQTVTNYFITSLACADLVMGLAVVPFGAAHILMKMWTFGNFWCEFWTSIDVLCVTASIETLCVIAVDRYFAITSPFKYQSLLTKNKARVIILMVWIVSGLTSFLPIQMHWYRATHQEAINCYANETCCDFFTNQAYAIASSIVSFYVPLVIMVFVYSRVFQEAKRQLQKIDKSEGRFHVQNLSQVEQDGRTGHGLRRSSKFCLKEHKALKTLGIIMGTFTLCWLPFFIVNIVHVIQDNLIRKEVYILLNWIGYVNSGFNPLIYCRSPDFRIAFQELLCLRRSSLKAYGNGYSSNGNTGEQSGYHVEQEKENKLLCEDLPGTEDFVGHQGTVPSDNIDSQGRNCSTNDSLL
PP1 counter: counter-screen for PP5 inhibitors: inhibitors of human PP1-alpha | P62136 | purified PP1alpha, OMFP fluorescence | inhibition, % at 6.7 µM | actives 0.9% (n = 320,000);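 active means inhibition above the mean inhibition of all tested compounds plus 3 SD, computed separately for each screening campaign, cut at about 15% in these data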
GRK2 inh: blocks RNA aptamer binding to human GRK2; AID 488847; bead flow cytometry, FAM-aptamer displacement from GRK2; inhibition of aptamer binding, % at 10 µM; P25098; actives 0.59% (n = 330,000);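 active means inhibition of aptamer binding above 40%, roughly 3 SD of noise, on plates passing a quality check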;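 further: median bead fluorescence of bound FAM aptamer so fluorescent compounds give negative values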
Exocytosis inh: lytic granule exocytosis inhibition; TALL-104 LAMP-1 surface exposure, flow cytometry; cells stimulated with thapsigargin and PMA; inhibition, % at 10 µM; actives 0.66% (n = 360,000); AID 651702;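 active means inhibition above about 55%, limit read from the data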
NadD block: blocks S. aureus nicotinate mononucleotide adenylyltransferase | purified NadD enzyme, colorimetric absorbance read-out | inhibition, % at 20 µM | actives 0.78% (n = 360,000) | AID 602399; in the data active means inhibition above about 26%
PP1 confirm: confirmation of human PP1 phosphatase inhibitors; shares compounds with PP1 counter; purified PP1alpha, OMFP substrate fluorescence; inhibition, % at 6.7 µM; actives 52% (n = 1,900);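 active means mean PP1 inhibition above a set limit taken from the earlier primary screen, cut at about 15% in these data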
PP5 counter: PP5 phosphatase inhibition, counter-screen for PP1 inhibitors; actives 4% (n = 1,900); inhibition, % at 6.7 µM; shares compounds with PP1 counter; purified PP5c, OMFP fluorescence;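 active means mean PP5 inhibition over triplicate wells above about 9.5% taken from the earlier PP1 screen, limit read from the data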
GRK2 CP1: confirmation of human GRK2 inhibitors displacing RNA aptamer | shares compounds with GRK2 inh | bead-bound GRK2, FAM-aptamer displacement, flow cytometry | aptamer displacement, % at 10 µM | actives 4% (n = 2,000) | AID 504451;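 active means aptamer displacement above 40%, near three times the noise of non-fluorescent compounds, on plates passing quality checks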;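 further: negative values mostly reflect intrinsic compound fluorescence rather than true enhancement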
Aptamer quench 1: fluorescent aptamer quenching in GRK2 counter-screen dose response. shares compounds with GRK2 inh. Fluorescent RNA aptamer beads, flow cytometry; active compounds read high. fluorescence change (kMESF span), kMESF (test concentration not listed). 110 tested, under 10 active;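 active means compounds whose bead fluorescence drops by more than 37 kMESF across the dose range, marking them as dye quenchers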
Aptamer quench SP: quenches fluorescent RNA aptamer, GRK2 hit artifact. shares compounds with GRK2 inh. Carboxyfluorescein RNA aptamer on beads, flow cytometry quenching; active compounds read low. fluorescence response (% of DMSO), % at 10 µM. 2,000 tested, under 10 active. AID 504580;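 active means compounds that quench the bead-bound fluorescent RNA probe, cutting fluorescence to under half of the solvent control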;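 further: counterscreen run without GRK2 so only probe quenching by compound is measured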
Hits are given with their value; – = inactive; ? = inconclusive; · = no result shown.

SMILES	B2AR ag	PP1 counter	GRK2 inh	Exocytosis inh	NadD block	PP1 confirm	PP5 counter	others
Cc1cc(N/N=C/c2ccc(F)cc2)nc(-n2nc(C)cc2C)n1	–	27	–	–	–	36	–
CC1(C)C=C2C(=NN(c3ccccc3)C(N)=C2C#N)CO1	–	33	–	–	–	–	59
Cc1ccc(NC(=O)C2C3CCC(O3)C2C(=O)O)cc1Cl (configuration not stated)	–	75	–	–	–	–	25
CCN1/C(=C/C=C/c2sc3ccccc3[n+]2CC)Sc2ccccc21	–	18	100	75	–	–	–	GRK2 CP1=101;Aptamer quench 1=–;Aptamer quench SP=–
CCN(Cc1ccccc1)S(=O)(=O)c1ccc(C(=O)Nc2nnc(C)o2)cc1	–	38	–	–	–	26	–
CC(NC(=O)c1cc2cc(F)ccc2[nH]1)c1ccccc1 (configuration not stated)	–	–	–	–	–	·	·
O=C(c1ccc2nc(-c3ccco3)c(-c3ccco3)nc2c1)N1CCN(c2ncccn2)CC1	–	33	45	–	–	–	–	GRK2 CP1=–;Aptamer quench SP=–
O=C(Nc1ccc(Br)cc1)c1ccc(N2C(=O)C3CC=C(Cl)CC3C2=O)cc1 (configuration not stated)	–	26.5	–	–	–	25.6	–
C[C@@H]1C[C@H]2[C@@H]3CCC4=CC(=O)C=C[C@]4(C)[C@@]3(Cl)[C@@H](O)C[C@]2(C)[C@@]1(OC(=O)c1ccco1)C(=O)CCl	–	23	–	–	–	27	–
CCc1nnc(NC(=O)c2ccc(S(=O)(=O)N(C)Cc3ccccc3)cc2)o1	–	37	–	–	–	34	–
OCC1OC(Oc2cccc3ccccc23)C(O)C(O)C1O (configuration not stated)	–	–	–	–	–	·	·
O=C(Nc1nnc(-c2ccccc2Cl)o1)c1ccco1	–	–	–	–	–	·	·
O=C1CSc2ccc(C(=O)N3CCCCC3)cc2N1	·	·	·	–	–	·	·
O=C(O)c1ccc(CNC(=O)C2CCN(S(=O)(=O)c3ccc4c(c3)OCCO4)CC2)cc1	·	·	·	–	–	·	·
CCN(CC)CCNC(=O)C1c2cc(OC)c(OC)cc2C(=O)N(C)C1c1cccs1 (configuration not stated)	–	–	–	–	–	·	·
CCc1ncc(CN2CCCC(C(=O)Nc3ccc(-c4cscn4)cc3)C2)cn1 (configuration not stated)	–	–	–	–	–	·	·
CCOC(=O)c1c(NC(=O)C(=O)N/N=C/c2ccc(OCC)cc2)sc2c1CCCCC2	–	–	–	?	–	·	·
CCCC(=O)NC(c1ccc2c(c1)OCO2)c1cc(Cl)c2cccnc2c1O (configuration not stated)	–	20	–	–	–	24	–
CC(NC(=O)C1CC1)C(c1cccs1)N1CCN(c2ccccc2)CC1 (configuration not stated)	–	47	–	–	–	–	–
CCCC(=O)NC(c1cccs1)c1cc(Cl)c2cccnc2c1O (configuration not stated)	–	27	–	–	–	23	–
COc1ccc(Oc2nc(-c3ccccn3)ncc2OC)cc1	–	22	–	–	–	32	–
CCN(CC)CCCNC(=S)N(Cc1cccnc1)Cc1cc2cc(C)cc(C)c2[nH]c1=O	–	–	–	–	–	·	·	GRK2 CP1=–;Aptamer quench SP=–
Cc1cc(C(=O)Nc2ccccc2C)on1	–	–	–	–	–	·	·
C[C@H](CO)N1C[C@H](C)[C@@H](CN(C)S(=O)(=O)c2ccccc2C#N)OCc2cn(nn2)CCCC1=O	·	·	·	–	–	·	·
O=C1Nc2ccc(C(F)(F)F)cc2N2CCCC12 (configuration not stated)	·	–	–	·	·	·	·
SMILES	B2AR ag	PP1 counter	GRK2 inh	Exocytosis inh	NadD block	PP1 confirm	PP5 counter	others
CCNC(=O)C1(C)CCN(C(=O)c2ccccc2C(F)(F)F)C1 (configuration not stated)	·	·	·	–	–	·	·
Cc1ccc(-c2cc(C(=O)N/N=C/c3ccco3)[nH]n2)cc1	–	–	87	–	–	–	–	GRK2 CP1=–;Aptamer quench SP=–
Cc1cc2c(C)nc(N/N=C/c3ccc([N+](=O)[O-])cc3)nc2o1	–	18	–	–	–	33	–
O=C(Nn1c(=O)[nH]c2ccccc2c1=O)c1ccco1	–	–	–	–	–	·	·
CC(C)N1C(=O)CSC1c1ccc(Br)cc1 (configuration not stated)	–	87	–	–	–	–	–
O=C(O)C1Nc2c(O)cc(Cl)c([N+](=O)[O-])c2C2C=CCC12 (configuration not stated)	–	42	69	–	63	–	–	GRK2 CP1=68;Aptamer quench 1=–;Aptamer quench SP=–
COC(=O)c1cnn(C(=O)c2cc(OC)ccc2Br)c1N	–	–	–	–	–	·	·
COc1cnc(-c2ccccn2)nc1Oc1cccc(Cl)c1	–	53	–	–	–	46	–
O=C1CN(C(=O)NCC(=O)N[C@@H](C(=O)O)c2ccccc2)c2ccccc2N1	–	18	–	–	–	–	–
O=C(CC(NC(=O)c1ccccc1Cl)c1ccccc1)NCCc1ccc(Cl)cc1 (configuration not stated)	–	19	–	–	–	–	–
CCOC(=O)c1c(NC(=O)Cn2cnc3sc(C)c(-c4ccccc4)c3c2=O)sc(C)c1C	–	–	–	–	–	·	·
C#CCOCCOCCOCCNc1nc(N2CCN(C(=O)[C@H](Cc3cc4ccccc4[nH]3)n3cc([C@@H](N)CC(C)C)nn3)CC2)nc(N2CCN(C(=O)[C@H](Cc3cc4ccccc4[nH]3)n3cc([C@@H](N)CC(C)C)nn3)CC2)n1	–	43	70	–	70	–	–	GRK2 CP1=–;Aptamer quench SP=–
Cc1c(NC(=O)c2cc(-n3cnnc3)ccc2Cl)cccc1-c1nc2ccccc2s1	–	–	–	–	–	·	·
CCCCC1=CC2=CC(=O)C(C)(O)C(=O)C2=CO1 (configuration not stated)	·	18.5	–	·	·	–	–
CCCC[C@H](CN[C@@H](CNC)[C@H](C)CC)NCCC12CCC(CC1)C2	–	–	–	–	–	·	·
Cn1c(=O)oc2cc(S(=O)(=O)Nc3cccc(C(=O)O)c3)ccc21	–	42.5	–	–	–	–	–
Cc1ccc(NC2c3ncccc3C(=O)N2c2ccccc2C)cc1C (configuration not stated)	–	30.4	–	–	–	25.7	–
Cn1ccc2cc3c(cc21)CCN3C(=O)Nc1cccnc1	–	35	57	–	31	–	–	GRK2 CP1=–;Aptamer quench SP=–
